Test results reported in PubChem BioAssay AID1159580 (chemical genetic matrix, 2015).
Several values for one entry are separate records, joined by “and”; a condition that tells them apart may be missing. Equal values may be shown once. In all, about 5,500 compounds went through this assay and about 2,000 (36%) were called active. Inconclusive results (about 18%) are left out. Cut-off read from the data, not from the text of the source: active = normalized growth mostly below about 0.91 (no sharp cut-off); inconclusive = no clear call, values can overlap the other calls; inactive = mostly above about 0.92. This is one part of the list.

Assay: chemical genetic growth profiling, strain panel (AID 1159580);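 note: tested at 20 µM; growth read once vehicle control cultures reached saturation at 30 °C; 1 = growth at the plate median or of vehicle wells; lower values mean less growth of the strain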
Settings: S. cerevisiae deletion strains, growth OD

Measured: normalized growth

CC(=O)OCC1=C(C(=O)O)N2C(=O)[C@@H](NC(=O)Cc3cccs3)[C@H]2SC1
inactive: locus YAL013W, strain DEP1, hits give low values 0.991 | locus YAL021C, strain ccr4, hits give low values 1.03 | locus YAL026C, strain drs2, hits give low values 0.991 | locus YAL030W, strain snc1, hits give low values 1.02 | locus YBL061C, strain skt5, hits give low values 1.03 | locus YBR009C, strain hhf1, hits give low values 0.974 | locus YBR021W, strain FUR4, hits give low values 1.01 | locus YBR023C, strain chs3, hits give low values 1.03 | locus YBR171W, strain sec66, hits give low values 1.02 | locus YBR229C, strain ROT2, hits give low values 0.948 | locus YBR231C, strain swc5, hits give low values 0.988 | locus YBR279W, strain paf1, hits give low values 0.987 | locus YCL011C, strain gbp2, hits give low values 0.973 | locus YCL016C, strain dcc1, hits give low values 0.986 | locus YCL029C, strain bik1, hits give low values 0.984 | locus YCL069W, strain vba3, hits give low values 1.01 | locus YCR088W, strain abp1, hits give low values 1.01 | locus YDL005C, strain med2, hits give low values 1.03 | locus YDL035C, strain GPR1, hits give low values 0.96 | locus YDL040C, strain nat1, hits give low values 1.02 | locus YDL074C, strain BRE1, hits give low values 0.993 | locus YDL101C, strain DUN1, hits give low values 0.989 | locus YDL134C, strain PPH21, hits give low values 0.959 | locus YDL185W, strain tfp1, hits give low values 0.965 | locus YDL192W, strain arf1, hits give low values 0.977 | locus YDR001C, strain nth1, hits give low values 1.02 | locus YDR069C, strain doa4, hits give low values 1.03 | locus YDR101C, strain arx1, hits give low values 0.972 | locus YDR137W, strain rgp1, hits give low values 0.962 | locus YDR150W, strain NUM1, hits give low values 0.983 | locus YDR159W, strain sac3, hits give low values 1.05 | locus YDR162C, strain NBP2, hits give low values 0.948 | locus YDR195W, strain ref2 1.04 | locus YDR297W, strain sur2, hits give low values 1.02 | locus YDR318W, strain mcm21, hits give low values 0.991 | locus YDR334W, strain swr1, hits give low values 0.986 | locus YDR335W, strain msn5, hits give low values 0.99 | locus YDR388W, hits give low values 0.981 | locus YDR392W, strain spt3, hits give low values 0.959 | locus YDR502C, strain sam2, hits give low values 0.997 | locus YEL003W, strain gim4, hits give low values 1 | locus YEL037C, strain rad23, hits give low values 1 | locus YEL061C, strain CIN8 (second series), hits give low values 1.01 | locus YEL061C, strain CIN8, hits give low values 0.984 | locus YER015W, strain faa2, hits give low values 0.972 | locus YER016W, strain bim1, hits give low values 0.987 | locus YER110C, hits give low values 0.972 | locus YER111C, strain swi4, hits give low values 0.995 | locus YER155C, strain BEM2 (second series), hits give low values 1 | locus YER155C, strain BEM2, hits give low values 1 | locus YER167W, strain BCK2, hits give low values 0.986 | locus YFR010W, strain ubp6, hits give low values 1.01 | locus YGL078C, strain dbp3, hits give low values 0.987 | locus YGL086W, strain mad1, hits give low values 0.979 | locus YGL167C, strain pmr1, hits give low values 1.02 | locus YGL173C, strain kem1, hits give low values 0.987 | locus YGL227W, strain vid30, hits give low values 1.04 | locus YGL240W, strain doc1, hits give low values 1.06 | locus YGL248W, strain PDE1, hits give low values 1.01 | locus YGL253W, strain hxk2, hits give low values 1 | locus YGR135W, strain pre9, hits give low values 1.04 | locus YGR252W, strain gcn5, hits give low values 1.03 | locus YHR013C, strain ard1, hits give low values 1.03 | locus YHR027C, strain rpn1, hits give low values 0.994 | locus YHR030C, strain SLT2, hits give low values 0.977 and 0.94 | locus YHR079C, strain IRE1 (second series), hits give low values 0.995 | locus YHR079C, strain IRE1, hits give low values 0.976 | locus YHR094C, strain hxt1, hits give low values 0.982 | locus YHR129C, strain ARP1, hits give low values 0.984 | locus YHR142W, strain chs7, hits give low values 0.995 | locus YHR200W, strain rpn10, hits give low values 0.983 | locus YIL066C, strain RNR3, hits give low values 0.972 | locus YIL073C, strain SPO22, hits give low values 1.04 | locus YIL125W, strain kgd1, hits give low values 0.983 | locus YIR030C, strain dcg1, hits give low values 0.99 | locus YJL092W, strain hpr5, hits give low values 1.01 | locus YJL095W, strain BCK1 (second series), hits give low values 1 | locus YJL095W, strain BCK1, hits give low values 1.05 and 0.96 | locus YJL115W, strain asf1, hits give low values 1.02 | locus YJL129C, strain trk1, hits give low values 1.05 | locus YJL134W, strain LCB3, hits give low values 0.99 | locus YJL154C, strain vps35, hits give low values 1.02 | locus YJL164C, strain tpk1, hits give low values 0.972 | locus YJL166W, strain qcr8, hits give low values 0.996 | locus YJL168C, strain set2, hits give low values 0.986 | locus YJL187C, strain SWE1 (second series), hits give low values 1.01 | locus YJL187C, strain SWE1, hits give low values 1.01 | locus YJR043C, strain POL32, hits give low values 0.963 | locus YJR066W, strain TOR1, hits give low values 0.995 | locus YJR075W, strain HOC1, hits give low values 1 | locus YKL009W, strain mrt4, hits give low values 1 | locus YKL068W, hits give low values 0.977 | locus YKL085W, strain MDH1 (second series), hits give low values 0.966 | locus YKL085W, strain MDH1, hits give low values 0.966 | locus YKL160W, strain elf1, hits give low values 1.01 | locus YKR001C, strain vps1, hits give low values 0.986 | locus YKR026C, strain gcn3, hits give low values 1.04 | locus YKR091W, strain srl3, hits give low values 0.999 | locus YLL001W, strain dnm1, hits give low values 0.992 | locus YLL026W, hits give low values 1.02 | locus YLL041C, strain sdh2, hits give low values 1.02 | locus YLR027C, strain aat2, hits give low values 1.01 | locus YLR039C, strain RIC1, hits give low values 0.986 | locus YLR058C, strain SHM2, hits give low values 0.978 | locus YLR102C, strain apc9, hits give low values 0.987 | locus YLR113W, strain HOG1, hits give low values 0.971 | locus YLR221C, strain rsa3, hits give low values 0.996 | locus YLR258W, strain gsy2, hits give low values 1 | locus YLR262C, strain YPT6 (second series), hits give low values 1.01 | locus YLR262C, strain YPT6, hits give low values 0.937 | locus YLR268W, strain sec22, hits give low values 0.975 | locus YLR320W, strain mms22, hits give low values 0.978 | locus YLR330W, strain CHS5, hits give low values 0.99 | locus YLR342W, strain FKS1 (second series), hits give low values 1 | locus YLR342W, strain FKS1, hits give low values 0.992 | locus YLR357W, strain rsc2, hits give low values 0.991 | locus YLR370C, strain arc18, hits give low values 1 | locus YLR371W, strain rom2, hits give low values 0.998 | locus YLR384C, strain iki3, hits give low values 1.03 | locus YLR418C, strain cdc73, hits give low values 1.01 | locus YML016C, strain PPZ1, hits give low values 0.996 | locus YML032C, strain rad52, hits give low values 0.98 | locus YML120C, strain ndi1, hits give low values 1 | locus YML124C, strain tub3, hits give low values 0.985 | locus YMR058W, strain fet3, hits give low values 0.923 | locus YMR078C, strain ctf18, hits give low values 0.986 | locus YMR125W, strain sto1, hits give low values 1.03 | locus YMR129W, hits give low values 1.02 | locus YMR205C, strain PFK2, hits give low values 1.02 | locus YMR223W, strain ubp8, hits give low values 1.01 | locus YMR231W, strain pep5, hits give low values 1.01 | locus YMR263W, strain SAP30, hits give low values 0.998 | locus YMR307W, strain GAS1, hits give low values 0.898 | locus YNL067W, strain RPL9B, hits give low values 1.01 | locus YNL071W, strain lat1, hits give low values 0.994 | locus YNL183C, strain NPR1, hits give low values 0.919 | locus YNL209W, strain ssb2, hits give low values 1 | locus YNL233W, strain BNI4, hits give low values 1.03 | locus YNL248C, strain rpa49, hits give low values 0.993 | locus YNL250W, strain rad50, hits give low values 0.995 | locus YNL271C, strain bni1, hits give low values 1 | locus YNL298W, strain CLA4, hits give low values 0.979 | locus YNL307C, strain MCK1, hits give low values 0.988 | locus YNL322C, strain KRE1 (second series), hits give low values 1.01 | locus YNL322C, strain KRE1, hits give low values 0.989 | locus YNR049C, strain mso1, hits give low values 1.02 | locus YNR052C, strain pop2, hits give low values 0.985 | locus YOL006C, strain TOP1, hits give low values 1.13 | locus YOL012C, strain htz1 0.756 | locus YOL147C, strain pex11, hits give low values 0.986 | locus YOR001W, strain rrp6, hits give low values 1.02 | locus YOR061W, strain CKA2, hits give low values 0.968 | locus YOR069W, strain VPS5, hits give low values 0.987 | locus YOR070C, strain gyp1, hits give low values 0.995 | locus YOR080W, strain dia2, hits give low values 1.02 | locus YOR083W, strain WHI5, hits give low values 0.993 | locus YOR106W, strain vam3, hits give low values 0.981 | locus YOR136W, strain idh2, hits give low values 0.983 | locus YOR144C, strain elg1, hits give low values 0.988 | locus YOR184W, strain ser1, hits give low values 1 | locus YOR231W, strain MKK1, hits give low values 0.972 | locus YOR265W, strain rbl2, hits give low values 1.02 | locus YOR270C, strain vph1, hits give low values 0.925 | locus YOR290C, strain snf2, hits give low values 0.992 | locus YOR316C, strain cot1, hits give low values 0.973 | locus YPL051W, strain arl3, hits give low values 0.995 | locus YPL055C, strain LGE1, hits give low values 0.989 | locus YPL078C, strain atp4, hits give low values 1.02 | locus YPL106C, strain sse1, hits give low values 0.945 | locus YPL240C, strain hsp82, hits give low values 1.04 | locus YPL256C, strain CLN2, hits give low values 0.962 | locus YPR119W, strain clb2, hits give low values 0.984 | locus YPR141C, strain kar3, hits give low values 0.983 | locus YPR163C, strain tif3, hits give low values 0.984 | locus YPR167C, strain met16, hits give low values 0.997 | strain wtn01, hits give low values 1
